Sampled rows, rich in hits. Any-hit rate of the full collection: about 12%.
Sfp inh – inhibitors of Bacillus subtilis Sfp phosphopantetheinyl transferase; Biochemical Sfp PPTase activity, qHTS; Potency, µM, inactives show largest response in the series, negative = inhibition, most hits filed as inhibitors; hit rate 3.5% among 310,000; Q9F4F7;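 also: the enzyme is Sfp with the accession as filed and its product quenches rhodamine fluorescence; 0% = enzyme reaction without inhibitor and -100% = no enzyme wells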
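Compounds were incubated with enzyme (final 15 nM) for 15 min at room temperature before substrate addition started the reaction. Fluorescence at 525 nm excitation, 598 nm emission was recorded immediately and after 30 minutes.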
PLK1 PBD inh – inhibitors of human PLK1 polo-box domain binding; P53350; Plk1 PBD binding of FITC phosphopeptide, fluorescence polarization; Potency, µM, without a hit: max response, negative = inhibition, actives largely listed as inhibitors; hit rate 2.8% among 360,000; AID 720504; also: series mostly up to about 57 µM; % is scaled to controls: 0 for no effect and ±100 for the full control effect; nearly all actives have a fitted effect of over 65% in size
Target sequence (P53350 whole entry, looked up, the tested form may be a part): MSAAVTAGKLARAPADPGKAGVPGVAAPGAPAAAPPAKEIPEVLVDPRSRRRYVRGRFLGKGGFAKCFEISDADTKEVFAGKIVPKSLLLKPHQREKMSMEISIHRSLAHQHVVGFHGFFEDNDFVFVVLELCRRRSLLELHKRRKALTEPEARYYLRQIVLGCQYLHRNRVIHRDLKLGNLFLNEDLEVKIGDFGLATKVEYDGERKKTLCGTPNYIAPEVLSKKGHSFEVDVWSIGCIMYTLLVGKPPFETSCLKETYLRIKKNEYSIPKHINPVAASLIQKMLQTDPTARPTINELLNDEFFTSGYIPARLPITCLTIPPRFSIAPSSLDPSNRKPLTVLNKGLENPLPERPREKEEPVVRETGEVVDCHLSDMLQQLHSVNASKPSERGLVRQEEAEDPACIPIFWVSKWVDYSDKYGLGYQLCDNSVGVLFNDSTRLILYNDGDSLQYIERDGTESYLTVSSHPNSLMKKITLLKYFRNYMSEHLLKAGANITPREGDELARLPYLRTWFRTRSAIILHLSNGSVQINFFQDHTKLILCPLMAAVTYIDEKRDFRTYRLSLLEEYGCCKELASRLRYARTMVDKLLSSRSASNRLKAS
BAZ2B inh – BAZ2B (human) inhibition; Q9UIF8; AlphaScreen BAZ2B-H3K14Ac peptide displacement; Potency, µM (top dose mostly 114 µM), inactives show at the highest dose activity change, negative = inhibition, most hits filed as inhibitors; hit rate 4.4% among 360,000; AID 504333; also: % is scaled to controls: 0 for no effect and ±100 for the full control effect; nearly all actives have a fitted effect of over 60% in size
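Compounds, titrated to a top concentration of 110 uM, were incubated 30 min at room temperature with preformed BAZ2B/acetyl-K14 H3 peptide complex (50 nM each). Proximity signal was measured by AlphaScreen after 20 min with beads.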
JMJD2A Tudor inh – blocks the human JMJD2A Tudor domain; O75164; AlphaScreen JMJD2A-Tudor / H3K4me3 peptide binding; Potency, µM (doses to about 114 µM), without a hit: at the top dose activity change, negative = inhibition, usual class: inhibitors; hit rate 4.4% among 390,000; also: % is scaled to controls: 0 for no effect and ±100 for the full control effect; nearly all actives have a fitted effect of over 50% in size
G9a inh – blocks human histone lysine methyltransferase G9a; hit rate 8.8% among 350,000; Potency, µM (series often up to 102 µM), for the others: at the top dose activity, negative = inhibition, most hits filed as inhibitors; G9a H3K9 monomethylation, AlphaScreen, 2 h; AID 504332; also: % is scaled to controls: 0 for no effect and ±100 for the full control effect; nearly all actives have a fitted effect of over 75% in size
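Enzyme 20 nM + cpd, 15 min RT; add b-H3K9 pep 500 nM / SAM 20 uM; 2 h RT; anti-H3K9me1 Ab 0.5 ug/mL + SA donor / anti-rabbit acceptor beads 20 ug/mL each, 10 min; AlphaScreen read.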
HP1b binding inh – blocks HP1-beta chromodomain binding to methylated histone tails | Potency, µM (top dose mostly 114 µM), inactives show at the highest dose activity change, negative = inhibition, usual class: inhibitors | P83916 | AlphaScreen HP1-beta / biotin-H3K9me3 peptide binding | hit rate 0.56% among 390,000; also: nearly all actives have a fitted effect of over 70% in size
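AlphaScreen: HP1-beta (50 nM) preformed 30 min with biotin-H3(1-18)K9me3 peptide (50 nM) in PBS pH 7.4, 0.01% Tween-20. Compound added for 30 min at RT, then streptavidin donor/nickel chelate acceptor beads (10 ug/mL) for 30 min.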
* hit, by the source's call; ? = inconclusive; nt = not tested or not shown; [ ] = dose if it differs, or a comment. Calls follow the shape of the dose curve; as a rule, active = well fitted curve in the direction sought with a large enough effect; inconclusive = small, poorly fitted or top-dose-only effect, or another doubt; inactive = no such curve, though single readings can be large; an effect the other way counts as inactive or inconclusive. Potency is read from the fitted curve at half-maximal effect.

SMILES	Sfp inh	PLK1 PBD inh	BAZ2B inh	JMJD2A Tudor inh	G9a inh	HP1b binding inh
CCN1CCN(C2=C(NS(=O)(=O)c3ccc(Br)cc3)C(=O)c3ccccc3C2=O)CC1	-13%	-19%	45µM*	?	45µM*	-17%
Cc1cc(C)c(S(=O)(=O)N2CCOC2CNC(=O)C(=O)NCc2ccncc2)c(C)c1 (stereo not drawn)	6%	-6%	-25%	-18%	1%	25%
O=c1/c(=C/c2ccco2)sc2n1CN(c1cccc(Br)c1)CN=2	2%	-6%	?	?	-40%[12.7 µM]	?
CC(C)(C)NCCCCOc1ccccc1F	13%	-12%	-25%	-9%	-26%[12.7 µM]	8%
COc1cc(C2C(C(C)=O)=C(O)C(=O)N2CCc2ccc(OC)c(OC)c2)ccc1O (stereo not drawn)	-15%	-4%	?	-13%	-36%[59 µM]	16%
CNC(=O)C(=O)NCCN1CCN(S(=O)(=O)c2ccc3ccccc3c2)CC1	5%	-6%	-6%	-7%	nt	8%
COc1ccc(Br)cc1CN1CCCCCC1	13%	-12%	?	22µM*	32µM*	-24%
CCOc1ccc(-c2c(C#N)c(N)nc3sc(C(=O)c4ccccc4)c(N)c23)cc1	-19%	?	0%	15%	4%[59 µM]	112%
COc1ccc(CN2CCN(C(=O)c3cc(OC)c(OC)c(OC)c3)CC2)cc1OC	-30%	1%	?	2.5µM*	10µM*	-52%
Cc1cc(O)c(C)c(O)c1C(=O)O	0%	nt	nt	nt	-4%[2.33 µM]	nt
Cc1ccc(S(=O)(=O)N/N=C/c2ccccc2O)cc1	17%	-6%	-1%	-12%	-1%	25%
CN(CC(=O)Nc1ccc(F)cc1)C(=O)CSc1nccn1C	nt	0%	-4%	3%	50µM*	25%
CCOc1ccccc1C(=O)OCC(=O)NCCNC(=O)COC(=O)c1ccccc1OCC	3%	-10%	?	-2%	nt	31%
COc1ccc(-c2nc3ccccc3o2)cc1NC(=O)c1ccc(OCC(C)C)cc1	nt	nt	-11%	-8%	-3%[59 µM]	11%
N#CN1CCC(N[S+](=O)([O-])c2cccc(F)c2)CC1	nt	nt	nt	-1%	nt	nt
O=C1NC[C@@H](CCCCN2CCN(CCC3CCCCC3)C(=O)C2=O)N(Cc2ccccc2)C1=O	nt	-8%	nt	nt	nt	nt
O=C(Nc1nc(=S)ss1)c1c(F)cccc1F	22µM*	-4%	-20%	5%	18µM*	46%
N#Cc1ccccc1Sc1ccccc1C(=O)NCC(c1ccco1)N1CCCC1 (stereo not drawn)	nt	-10%	50µM*	?	2.8µM*	?
Cc1ccc(-c2nc(CS(=O)CC(=O)N3CCN(c4cccc(Cl)c4)CC3)c(C)o2)cc1 (stereo not drawn)	nt	nt	25µM*	?	?	-16%
Cc1nn(-c2ccc(N3CCCC3)nn2)c(C)c1CCC(=O)NCc1ccc(OC(C)C)cc1	nt	nt	-33%	-12%	5%[59 µM]	39%
COc1ccc(CNC(=O)c2ccc(Br)o2)cc1	-16%	5%	1%	0%	20µM*	42%
O=C1C=C(c2ccc(C(=O)O)cc2)C[C@@H](c2ccc3c(c2)OCO3)C1	nt	-21%	50µM*	79µM*	2%[0.501 µM]	1%
Cn1ncc2c(=S)[nH]c(=S)[nH]c21	nt	27µM*	nt	nt	nt	nt
Cc1ccc(OCCN2CCCC2)cc1	4%	-3%	-39%	18µM*	22µM*	?

From PubChem
